# 14-3-3 Bad inh – inhibitors of 14-3-3 zeta/Bad binding, primary screen, biochemical, TR-FRET, bovine 14-3-3 zeta; 14-3-3 protein zeta/delta (Bos taurus), P63103; TR-FRET 14-3-3zeta/Dy647-pBad peptide displacement, 1 h; inhibition, % at 21.7 µM; 220,000 tested, 0.71% active; AID 781, 2007;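 active means inhibition above about 70%, limit read from the data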;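 further: 0% = full 14-3-3 plus peptide FRET controls and 100% = background without 14-3-3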
# Mcl1 Noxa PPI – Mcl-1/Noxa binding inhibitors, primary screen, biochemical, TR-FRET, 1536-well | Induced myeloid leukemia cell differentiation protein Mcl-1 (Homo sapiens), Q07820 | TR-FRET Mcl-1/Noxa peptide binding, 2 h | inhibition, % at 21.7 µM | 220,000 tested, 1.5% active | AID 1022, 2008;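 active means compounds that cut the protein-peptide binding signal by more than 50% relative to plate controls in a single-dose test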;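 further: His-tagged Mcl-1 with rhodamine Noxa BH3 peptide and terbium anti-His antibody; 0% = Mcl-1 plus Noxa peptide wells and 100% = peptide-only wells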
# Target sequence (Q07820 whole entry, looked up): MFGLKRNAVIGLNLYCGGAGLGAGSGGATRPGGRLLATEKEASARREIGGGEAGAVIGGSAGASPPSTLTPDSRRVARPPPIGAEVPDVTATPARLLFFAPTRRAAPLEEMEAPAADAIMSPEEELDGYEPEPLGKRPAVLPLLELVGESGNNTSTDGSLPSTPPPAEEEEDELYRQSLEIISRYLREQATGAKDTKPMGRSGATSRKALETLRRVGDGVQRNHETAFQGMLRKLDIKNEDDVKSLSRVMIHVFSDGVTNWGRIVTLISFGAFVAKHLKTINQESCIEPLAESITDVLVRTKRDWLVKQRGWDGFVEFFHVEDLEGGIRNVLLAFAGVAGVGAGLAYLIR
# Mcl1 Bid PPI – Mcl-1/Bid binding inhibitors, primary screen, biochemical, TR-FRET, 1536-well; Induced myeloid leukemia cell differentiation protein Mcl-1 (Homo sapiens), Q07820; TR-FRET Mcl-1/Bid-Dy647 peptide binding; inhibition, % at 21.7 µM; 220,000 tested, 0.97% active;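 active means compounds that cut the binding signal by more than half at the single screening dose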;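 further: His-tagged Mcl-1 with europium anti-His antibody binding Bid BH3 peptide; 0% = Mcl-1 plus peptide wells and 100% = peptide-only wells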
# Mcl-1 Bim block – inhibitors of Bim peptide binding to Mcl-1, primary screen, biochemical, bead-based flow cytometry, multiplex; Induced myeloid leukemia cell differentiation protein Mcl-1 (Homo sapiens), Q07820; Bim peptide-Mcl-1 binding; inhibition, % at 10 µM; 190,000 tested, 0.1% active; AID 1009, 2008; in the data active means inhibition above about 40%;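 further: 0% = no compound tracer wells and 100% = peptide blocker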
# MCL1-BIM inh – inhibitors of MCL1 binding to BIM-BH3, primary screen, biochemical, fluorescence polarization. GST-MCL1 / FITC-Bim-BH3 fluorescence polarization. inhibition, % at 10.9 µM. 320,000 tested, 0.68% active. Induced myeloid leukemia cell differentiation protein Mcl-1 (Homo sapiens), Q07820. AID 2057, 2009;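 active means inhibition above the mean inhibition of all tested compounds plus 3 SD, set per campaign, cut at about 40% in these data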;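 further: 0% = DMSO wells and 100% = unlabeled Bim-BH3 peptide control; higher means more loss of mP so more displacement of Bim peptide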
# Bcl-xL conf – Bcl-xL inhibitors blocking Bim BH3 binding, confirmation, counter-screen for MCL1 inhibitor project, biochemical, fluorescence polarization | shares compounds with MCL1-BIM inh | GST-Bcl-xL / FITC-Bim BH3 peptide FP binding | inhibition, % at 10.9 µM | 1,700 tested, 54% active;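 active means inhibition above a cutoff equal to the mean inhibition of all tested compounds plus 3 SD, cut at about 30% in these data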;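 further: 0% = DMSO wells and 100% = unlabeled Bim BH3 control peptide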
# MCL1 BIM confirm – inhibitors of MCL1 binding to BIM-BH3, confirmation, biochemical, fluorescence polarization, triplicate; shares compounds with MCL1-BIM inh; GST-MCL1 / FITC-Bim-BH3 fluorescence polarization; inhibition, % at 10.9 µM; 1,700 tested, 61% active; AID 2168, 2009;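 active means inhibition above the average of all tested compounds plus 3 SD, cut at about 40% in these data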;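 further: 0% = DMSO wells and 100% = unlabeled Bim-BH3 control peptide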
# * hit, by the source's call; x = no result given; + = active, no number. Sampled rows, rich in hits. Any-hit rate of the full collection: about 2.5%.
SMILES,14-3-3 Bad inh,Mcl1 Noxa PPI,Mcl1 Bid PPI,Mcl-1 Bim block,MCL1-BIM inh,Bcl-xL conf,MCL1 BIM confirm
COC(=O)c1cc2c(C)cc3ccc(C)cn3c-2c1C(=O)OC,-15.4,-15.2,-40.4,3.0,98.6*,74.7*,97.6*
CN(C)c1ccc(/C=N/N(CCO)C2=NS(=O)(=O)c3ccccc32)cc1,x,x,x,x,140.2*,+,+
CCOc1cc(/C=C2/SC(=S)N(Cc3ccccc3)C2=O)ccc1O,x,x,x,x,-13.2,x,x
O=C(CCN1CCCCC1)c1ccccc1,-8.0,25.7,-33.6,-4.0,5.2,x,x
N#CC1=C(N)C(C#N)(C#N)[C@H](c2ccoc2)[C@H]2CN(Cc3ccccc3)CC=C12,-8.2,19.8,-33.8,-3.0,125.2*,106.2*,119.8*
Cc1ccc(-c2nnc3ccc(SCC(=O)NCc4ccco4)nn23)cc1,-11.9,15.4,4.2,0.0,-0.6,x,x
CSc1nnc(N2C(=O)C(O)=C(C(=O)c3ccco3)C2c2ccccc2F)s1 (configuration not stated),x,x,x,x,79.8*,25.0,25.3
Cc1cccc(-c2nc(CN3CCCC(C(=O)NC4CCCCCC4)C3)c(C)o2)c1 (configuration not stated),4.4,3.8,-30.8,-1.0,-3.7,x,x
O=C(Cn1ncc2c3ccccc3n(Cc3cccc(Cl)c3)c2c1=O)NCC1CCCO1 (configuration not stated),x,x,x,x,-24.0,x,x
Cc1cccn2c(=O)c(/C=N/O)c(NCc3ccccc3)nc12,5.5,-1.7,-13.2,x,2.1,x,x
c1ccc(CN2CCN(C(c3ccccc3)c3ccccc3)CC2)cc1,x,x,x,x,10.6,x,x
CN1CC=C2C(C#N)=C(N)C(C#N)(C#N)C(c3cccc(Cl)c3Cl)C2C1 (configuration not stated),-5.2,8.6,-15.2,0.0,87.6*,56.2*,60.6*
CC1CCN(Cc2c(O)ccc3c2O/C(=C\c2ccco2)C3=O)CC1,4.3,56.0*,-11.7,2.0,149.1*,118.6*,139.8*
Cc1ccc(N2C(=O)[C@@H]3[C@H](C2=O)C2CCCN2[C@@H]3C(=O)c2ccccc2)cc1 (some centres not stated),-3.4,24.4,-7.6,0.0,81.0*,63.7*,75.7*
CCCOc1ccc(CSc2n[nH]c(C)n2)cc1,-11.7,7.4,-7.0,x,5.2,x,x
COc1ccc(OC)c2nc3c(cc12)CCC3,x,x,x,x,52.9*,9.6,5.2
Nc1cccc(N2C(=O)c3cccc4c(N)ccc(c34)C2=O)c1,x,x,x,x,+,+,+
CSc1nc(N)nc(C(C)C)n1,3.5,-1.6,6.5,x,66.4*,11.6,18.7
O=S1(=O)N=C(N(CCO)/N=C/c2ccc(Cl)cc2)c2ccccc21,x,x,x,x,5.0,x,x
Cc1nc2sc3c(c2c(=O)[nH]1)CCC3,-2.8,-12.4,-36.6,1.0,7.0,x,x
COc1ccc(OC)c2nc(-c3cccnc3)ccc12,x,x,x,x,-0.3,x,x
CCOc1ccc(/C=C2\CCCc3c2nc2ccccc2c3C(=O)O)cc1OC,x,x,x,x,+,183.4*,+
O=c1c2ccccc2nc2n1CC/C2=C/N1CCN(c2cccc(C(F)(F)F)c2)CC1,17.4,20.3,-30.8,-5.0,55.6*,19.7,15.9
CSc1nnc(N2C(=O)C(O)=C(C(=O)c3ccco3)C2c2ccccc2)s1 (configuration not stated),x,x,x,x,53.5*,54.2*,69.6*
CCc1ccc(CNC(=O)c2cc3c(C)nc4ccccc4c3o2)cc1,7.2,9.3,-0.3,3.0,-3.8,x,x
